High-throughput results: PubChem BioAssay, National Center for Advancing Translational Sciences (NCATS)
Most compounds without a hit are left out; they make up all but 1.4% or so of the library.
AmpC inh no detg = AmpC beta-lactamase inhibition without detergent | P00811 | AmpC nitrocefin hydrolysis, absorbance 480 nm, 0.0001% Triton | Potency, µM (series often up to 57.1 µM), most hits filed as inhibitors | 0.52% of 330,000 active | AID 485341; note: nearly all actives have a fitted effect of over 20% in size
Target sequence (P00811 whole entry, looked up): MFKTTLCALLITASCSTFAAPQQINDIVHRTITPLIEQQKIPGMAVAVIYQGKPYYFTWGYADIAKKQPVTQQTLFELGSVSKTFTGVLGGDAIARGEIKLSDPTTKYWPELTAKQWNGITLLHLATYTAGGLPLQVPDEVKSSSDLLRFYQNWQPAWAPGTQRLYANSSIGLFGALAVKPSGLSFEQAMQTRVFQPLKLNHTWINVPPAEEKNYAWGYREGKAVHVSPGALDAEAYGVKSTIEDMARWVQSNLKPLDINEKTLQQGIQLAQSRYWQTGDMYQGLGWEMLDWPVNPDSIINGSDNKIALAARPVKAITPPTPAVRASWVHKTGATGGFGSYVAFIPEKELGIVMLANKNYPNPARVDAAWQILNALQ
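AmpC (5.3 nM in the dispensed reagent) in 20 mM phosphate pH 7.0 with 0.01% (detergent screen) or 0.0001% Triton X-100 was preincubated with compounds for 15 min at room temperature. Nitrocefin was then added from an 800 uM solution, and hydrolysis was followed at 480 nm.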
NS1 function inh = inhibitors of influenza NS1 protein function; Potency, µM (titrated, usually from 46.1 µM); 0.4% of 270,000 active; AID 2326; calls by dose curve; note: actives are rising curves; nearly all actives have a fitted effect of over 50% in size
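In this qHTS, NS1 from influenza A is expressed in budding yeast, where it slows growth. Cells are switched from glucose to 2% galactose medium (pH 6.0, -URA), treated with compound, and growth recovery is read at OD600.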
FBPA Giardia inh = inhibitors of Giardia lamblia fructose-1,6-bisphosphate aldolase; purified Giardia FBPA; Potency, µM (top dose mostly 59.6 µM), most hits filed as inhibitors; 0.71% of 290,000 active; AID 2451; note: nearly all actives have a fitted effect of over 55% in size
Target sequence (A8B2U2 whole entry, looked up): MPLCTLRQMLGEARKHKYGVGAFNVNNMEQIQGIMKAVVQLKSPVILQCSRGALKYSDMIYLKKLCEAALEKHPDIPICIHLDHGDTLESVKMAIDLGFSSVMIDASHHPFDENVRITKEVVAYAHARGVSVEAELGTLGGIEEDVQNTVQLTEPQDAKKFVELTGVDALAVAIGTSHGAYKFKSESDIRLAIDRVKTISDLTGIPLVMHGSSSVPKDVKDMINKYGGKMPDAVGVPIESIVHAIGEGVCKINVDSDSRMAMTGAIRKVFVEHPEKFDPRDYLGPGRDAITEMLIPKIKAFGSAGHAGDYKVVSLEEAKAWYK
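40 nM FBPA preincubated 10 min at RT with compound (up to 57.5 uM final), then substrate plus GAPDH/TPI/NAD/arsenate coupling and diaphorase/resazurin added. Fluorescence read after 20 min at RT, 525/598 nm.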
AmpC inh detg = inhibitors of E. coli AmpC beta-lactamase with detergent; P00811; AmpC hydrolysis of nitrocefin, absorbance 480 nm, 0.01% Triton; Potency, µM (top dose mostly 114 µM), actives largely listed as inhibitors; 0.041% of 370,000 active; note: nearly all actives have a fitted effect of over 25% in size
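20 mM phosphate pH 7.0 + 0.01% (detergent screen) or 0.0001% Triton X-100; 5.3 nM AmpC reagent; cpd preinc 15 min RT; nitrocefin (800 uM stock) to start; A480 q20 s × 4 min; Activity was normalised to no-enzyme and no-compound control wells.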
SARS PLpro yeast = blocks SARS-CoV papain-like protease in a yeast assay | S. cerevisiae expressing SARS-CoV PLpro, growth rescue | AID 485353 | Potency, µM (top dose mostly 32.9 µM), hits mostly activators | 0.19% of 330,000 active; calls by dose curve; note: nearly all actives have a fitted effect of over 55% in size
Hits are given with their value; 0 = inactive; ? = inconclusive; - = not tested or not shown; [ ] = another dose, or the depositor's remark. Unless noted, calls come from the whole dose curve; as a rule, active = well fitted curve in the direction sought with a large enough effect; inconclusive = small, poorly fitted or top-dose-only effect, or another doubt; inactive = no such curve, though single readings can be large; an effect the other way counts as inactive or inconclusive.

SMILES	AmpC inh no detg	NS1 function inh	FBPA Giardia inh	AmpC inh detg	SARS PLpro yeast
CC[C@H](C)[C@@H]1O[C@]2(CC[C@@H]1C)C[C@H]1C[C@H](CC=C(C)[C@@H](O[C@@H]3C[C@H](OC)[C@H](O[C@@H]4C[C@H](OC)[C@H](O)[C@H](C)O4)[C@H](C)O3)[C@@H](C)C=CC=C3CO[C@@H]4[C@@H](O)C(C)=C[C@@H](C(=O)O1)[C@]34O)O2	-	-	0	-	-
COC1CCN(C(=O)C2CCC(=O)N(CCc3cccc(F)c3)C2)CC1 (stereo not given)	0	0	-	0	0
Cc1cccc(-c2c3c(=O)n(C)c(=O)n(C)c3cn2-c2ccccc2O)c1	0	0	13µM	0	0
Cc1cc(SCC(=O)c2ccc(O)c(O)c2)n2nc(C)c(-c3ccccc3)c2n1	6.31µM	0	0	0	?
Cn1c(=O)c2c(nc(C(=N)SCC(=O)O)n2C)n(C)c1=O	-	7.9µM	-	-	-
Cc1cccc2cc(C#N)c(NCCNC(=O)COc3ccccc3)nc12	0	0	16µM	0	0
Cc1ccc(O)c(C(=O)CC(=O)c2cccc(F)c2)c1	20µM	0	0	0	0
O=C(C[n+]1cccc(NC(=O)c2ccccc2)c1)c1cccc([N+](=O)[O-])c1	0	-	0	0	0
Cc1ccc(NC(=O)C2CCCCC2C(=O)O)cc1C (stereo not given)	0	0	0	0	0
Cc1ccccc1OCC(=O)OCC(=O)Nc1cc(S(=O)(=O)N2CCCCC2)ccc1Cl	32µM	-	-	?	0
CC(C)C[C@H](N)c1nnc(S(=O)(=O)Cc2ccc(F)cc2)o1	2µM	0	0	1.4µM	0
O=C(Nc1cccc2ccccc12)c1ccc([N+](=O)[O-])o1	0	0	0	0	0
CC1=C(C(=O)O)N2C(=O)C(NC(=O)C(N)C3=CCC=CC3)C2SC1 (stereo not given)	-	-	7.9µM	-	-
CC(=O)C(Sc1nccc(-c2cccs2)n1)C(C)=O	0	-	17.7µM	0	0
COc1ccc(-n2nc(C)c3c(C(F)(F)F)cc(-c4cccnc4)nc32)cc1	-	-	-	0	-
O=C(Nc1ccc(Oc2cccnc2)cc1)C1CCN(Cc2cccc(Cl)c2)CC1	0	0	0	0	0
CC(=O)NC1=C(N(C)C2CCS(=O)(=O)C2)C(=O)c2ccccc2C1=O (stereo not given)	0	0	0.13µM	?	0
CCCCS(=O)(=O)Nc1ccc(C)cn1	0	0	7.9µM	0	0
COc1ccc(NC(=O)CNS(=O)(=O)c2ccccc2)cc1Cl	0.63µM	0	0	0	0
O=C(Nc1ccc(N2CCCCC2)cc1)c1ccc2ccccc2n1	0	0	0	0	0
CCOC(=O)CSc1ncc(OC)c(=O)[nH]1	?	0	0	0	0
O=C(/C=C/c1ccco1)Nc1ccc(-c2nc3ccccc3[nH]2)cc1	35µM	0	0	0	0
O=C1NC(=O)N(Cc2ccccc2Cl)C(=O)/C1=C/c1cccs1	20µM	-	0	0	0
O=c1c(C(c2ccccc2)c2c(O)sc3ccccc3c2=O)c(O)sc2ccccc12	16µM	0	0	0	0
O=C1c2ccccc2C(=O)N1OS(=O)(=O)c1ccccc1	0	0	0	45µM	0
SMILES	AmpC inh no detg	NS1 function inh	FBPA Giardia inh	AmpC inh detg	SARS PLpro yeast
CCOc1ccc(N(C(=O)c2snc(C(N)=O)c2N)C(C(=O)NCC2CCCO2)c2ccc(C)o2)cc1 (stereo not given)	0	0	0	0	0
N#CC1=C(N)OC2=C(CCC/C2=C/c2ccoc2)C1c1ccoc1 (stereo not given)	0.282µM	0	0	0	0
CO[C@@]1(NC(=O)Cc2cccs2)C(=O)N2C(C(=O)O)=C(COC(N)=O)CS[C@@H]21	0	0	?	40µM	0
Cc1cc(S(=O)(=O)ON2C(=O)c3ccccc3C2=O)ccc1F	0	0	0	45µM	0
CCC(CC)NC1CCCCC1OC (stereo not given)	0	0	0	0	0
O=C(O)c1ccc(N/N=C/c2ccc(-c3ccc(Br)cc3)o2)cc1	0	0	0	0	0
O=S(Cc1ccccc1)CC(O)(c1ccc(Cl)cc1)c1ccc(Cl)cc1 (stereo not given)	0	0	0	0	0
O=C(N/C(=C\c1cn(-c2ccccc2)nc1-c1ccc(Cl)cc1)C(=O)N1CCOCC1)c1ccccc1	0	0	0	0	0
Cc1ccc(C2=Nc3ccccc3N(CC(=O)Nc3ccccc3C)C(=O)C2)cc1C	-	-	-	0	-
O=C(CS(=O)(=O)c1ccc(F)cc1)Nc1nccs1	32µM	-	-	?	0
CC(C)NC(=O)Nc1ccc(Br)cc1Cl	0	0	0	0	0
Cc1[nH]c2ccccc2c1/C=N/NC(=O)CCC(=O)NCc1ccccc1	0	0	?	0	0
Cc1ccc(S(=O)(=O)NC(=O)Nc2nnc(C3CC3)s2)cc1	4.5µM	0	0	0	0
COc1cccc(NC(=S)Nc2cccnc2)c1	0	0	0	0	0
CN(C)c1ccc(C(=C2C=CC(=[N+](C)C)C=C2)c2ccccc2)cc1	-	0	0	-	-
Cc1c(C=O)c(Cl)n(C)c(=O)c1C#N	0	-	10µM	0	0
COc1ccc(Nc2nc(-c3ccccc3O)nc3ccccc23)cc1	2µM	0	0	0	0
Cc1cc(/C=C(\C#N)C(=O)Nc2ccc(Cl)cc2)c(C)n1-c1ccc(N2CCOCC2)c([N+](=O)[O-])c1	7.9µM	0	0	0	0
O=C(NCCCN1CCN(c2ccccc2)CC1)Nc1ccccc1C(F)(F)F	0	?	0	0	?
O=C1CC(c2ccc(F)cc2)Cc2nc(N3CCc4ccccc43)ncc21 (stereo not given)	0	7.08µM	0	0	0
COc1ccccc1NS(=O)(=O)c1cc(NC(=O)C2CC2)ccc1N1CCOCC1	0	0	?	0	0
O=C(CCC(=O)Nc1ccc(F)cc1)N/N=C/c1ccc(Br)cc1	0	0	0	0	0
CCOC(=O)c1c(-c2ccc(C)o2)csc1NC(=O)CSc1nnnn1-c1ccccc1	11.2µM	?	0	0	0
Cc1c(NC(=O)c2cccc(NC(=O)Cc3c(F)cccc3Cl)c2)c(=O)n(-c2ccccc2)n1C	0	-	-	0	0
Cc1ccc(-c2nc(C#N)c(NCc3cccc4c3OCO4)o2)cc1	0.32µM	0	0	0	0
SMILES	AmpC inh no detg	NS1 function inh	FBPA Giardia inh	AmpC inh detg	SARS PLpro yeast
O=C(Cn1cc2c(n1)CCCC2)NCCCN1CCCC1	0	0	0	0	0
CCc1ccccc1NC(=O)CSC1=C(C#N)C(c2ccc(O)c(OC)c2)C2=C(CCCC2=O)N1 (stereo not given)	0	0[9.22 µM]	0	0	0
COc1cccc(C2=Nn3c(nnc3-c3ccccc3C)SC2)c1	-	-	10µM	-	-
COc1ccc(CN2CCN(Cc3ccco3)CC2)cc1	0	0	?	0	0
Cn1c(SCC(=O)Nc2nccs2)nnc1-c1ccc(S(=O)(=O)N2CCCC2)cc1	0	0	0	0	0
Cc1ccccc1NC(=S)Nc1cccc2cnccc12	0	-	1.99µM	0	0
COc1cccc(Nc2nc(-c3ccccc3O)nc3ccccc23)c1	0	0	0	0	0
CC1=C(C(=O)O)N2C(=O)[C@@H](NC(=O)C(N)C3=CCC=CC3)[C@H]2SC1 (stereo not given in full)	-	0	0	-	-
Cc1ccccc1/C=C1\SC(=S)N(/N=C/c2cc([N+](=O)[O-])ccc2O)C1=O	28µM	-	0	0	?
COc1ccc(S(=O)(=O)N2CCOC2CNC(=O)C(=O)NCCc2c[nH]c3ccccc23)cc1 (stereo not given)	0	0	0	?	0
O=C(Cn1cc2c(n1)CCCC2)N1CCc2ccccc21	0	0	0	0	0
